PubChem BioAssay (NCI)
About 83,000 compounds went through this panel and 20% of them were active in at least one assay; those are over-represented in the sample as a whole.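 For each line, cells grew in 96-well plates with the test compound present at a single concentration for 48 hours.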 Unmarked numbers belong to inactive results. The source made the active and inactive calls.

What follows are compounds tested on OVCAR-3 ovarian (assay: NCI-60 one-dose screen, 48 h (100 = growth as untreated, 0 = no growth, -100 = all killed)). Conditions: 10 µM unless noted.
Protocol: Growth inhibition of the OVCAR-3 human tumor cell line is measured as a screen for anti-cancer activity. Cells are grown in 96 well plates and exposed to the test compound for 48 hours. Compounds are tested at a single concentration, which is 10^-5 M for most compounds. The reported endpoint is percent growth (GI% or GIPRCNT), where numbers from 0 - 100% represent growth inhibition, and numbers from -100% - 0 represent cell death. For example, a value of 40 represents 60% growth inhibition. A value of 0 means no net growth occurred over the course of the experiment. A value of -40 indicates 40% of cells at the beginning of the experiment died by the end of the experiment. A value of -100 means all cells are dead at the end of the experiment.
NCI-60 Human Tumor Cell Lines Screen was performed using the standard one-dose NCI protocol, which is described in more detail at https://dtp.cancer.gov/discovery_development/nci-60/default.htm.
Compounds with GIPRCNT values below 10 were considered active. Activity score was based on GIPRCNT using the following formula: […]
Score is 0 for GIPRCNT values of 100 or above, 50 for GIPRCNT values of 0, and 100 for GIPRCNT values of -100.
`COc1ccc(Nc2nn3c(-c4ccccc4)cc(-c4ccccc4)nc3c2C(N)=O)c(OC)c1` was tested, and the growth was 46.2%. `CSc1nc2c(c(=O)[nH]1)C(c1ccc(C)cc1)C=C(C(=O)O)N2` (stereo not given) gave a growth of 123%. With `CC(=O)Oc1csc(N(C(C)=O)c2cccc(C(F)(F)F)c2)n1` the growth was 103%. `NC1=NN(O)C2=CC([N+](=O)[O-])C=CC2=N1` (stereo not given) was tested, and the growth was 99.8%. With `COc1ccc(-c2nc(/C=N/Nc3cc(C)nc4ccc(Br)cc34)c(C)o2)cc1` the growth was -96.6% (active). In the case of `O=C(O)Cc1cccc(=O)c(O)c1C(=O)O`, the growth is reported as 114%. Work on `Cc1[nH]c2ccc(F)cc2c1CCNC(=O)C1CCN(C(=O)c2ccccc2)CC1` yielded a growth of 98.2% [25 µM]. For `Cc1ccc(-c2nc(C#N)c(S(=O)(=O)n3nc(-c4ccccc4)cc3N)o2)cc1`, the growth was 17.7%. Compound `COc1ccc(Nc2[nH]n3c(=O)cc(C)nc3c2C(N)=O)c(OC)c1` has a growth of 106%. `CCCCCCCC[C@@H](O)CC(=O)N[C@@H](CC(N)=O)C(=O)N[C@@H](CCC(N)=O)C(=O)N[C@@H](CC(=O)c1cc(C)cc(O)c1C(=O)c1c(O)cccc1O)CC(C)C` was tested, and the growth was -3.89% (active). In the case of `CC(C)(C)n1cc(-c2ccnc(NCCCNS(=O)(=O)c3cccc(F)c3)c2)c(-c2cccc(O)c2)n1`, the growth is reported as 65.7%. For `CCN(CC)CCCC(C)Nc1c2ccc(Cl)cc2nc2cc(OC)c(OC)cc12` (stereo not given), the growth was 34.4%. `O=C(O)c1nc(-c2ccccc2)oc1N1CCOCC1` was tested, and the growth was 105%. `COc1ccc(S(=O)(=O)NCCCNc2nccc(-c3c(-c4cccc([N+](=O)[O-])c4)nc4sccn34)n2)cc1` showed a growth of 41.2%. For `C/C(=N/NC(=S)Nc1ccccc1)c1nc2ccc(Cl)cc2[nH]1`, the growth was -59.5% (active). With `COc1cc(-c2nn(-c3cccc(NC(=O)Nc4ccc(Cl)c(C(F)(F)F)c4)c3)cc2-c2ccncc2)ccc1Cl` the growth was -12.4% (active). `Clc1ccc2c(NC3CCC(NC4CCCCC4)CC3)ccnc2c1` (stereo not given) showed a growth of 85.3%. For `N=C(N)c1ccc(-c2ccc(-c3ccc4ccccc4c3)s2)cc1`, the growth was 102%. `Cc1ccc(Nc2nnc(-c3ccc(Cl)cc3)o2)c(C)c1` showed a growth of 82.4%. In the case of `COc1ccccc1CNCCCN1C(=O)c2ccc3c4c(ccc(c24)C1=O)C(=O)N(CCCNCCCCNCCCN)C3=O`, the growth is reported as -96.8% (active). Work on `CN1CCN(Cc2ccc(NC(=O)c3cncc(C#Cc4cnc(N)c5ccncc45)c3)cc2C(F)(F)F)CC1` yielded a growth of 35.2%. In the case of `O=C(Nc1cccc(-n2cc(-c3ccncc3)c(-c3ccc(Cl)c(O)c3)n2)c1)Nc1cc(C(F)(F)F)cc(C(F)(F)F)c1`, the growth is reported as -67.5% (active). With `COC(=O)c1cc(=O)nc(N/N=C/c2ccco2)s1` the growth was 106%. Compound `CC(C)(C)n1cc(-c2ccnc(NCCCNS(=O)(=O)c3ccc(F)cc3)c2)c(-c2cccc(O)c2)n1` has a growth of 56.1%. With `CC1CN(c2oc(-c3ccccc3)nc2C#N)CC(C)O1` (stereo not given) the growth was 116%. `Nc1cccc(Cl)c1N` gave a growth of 109%. In the case of `Cc1cccc(/C=N/Nc2cc(C)c3cccc(C)c3n2)n1`, the growth is reported as 102%. With `O=c1[nH]c(Nc2ccc(S(=O)(=O)O)cc2)nc2nc(Nc3ccc(NC(=S)Nc4ccccc4)cc3)nc(-c3ccc(O)cc3O)c12` the growth was 119%. `O=C1CCCCC1(c1ccccc1)c1ccccc1` showed a growth of 106%. `CC(C)(C)n1cc(-c2ccnc(NCCCNS(=O)(=O)c3ccc(Br)cc3)c2)c(-c2cccc(O)c2)n1` gave a growth of 42.8%. For `Cc1cc(N/N=C/c2nc(-c3ccccc3)oc2C)c2cc(Cl)ccc2n1`, the growth was -92.5% (active). `N[C@H]1CN(C(=O)c2cc3cc(Br)c(F)c(F)c3[nH]2)C[C@@H]1O` showed a growth of 102%. `O=C(O)/C=C/C(=O)c1ccc(Cl)cc1` showed a growth of 105%. `CCCN=C1NC(=O)/C(=C/c2nc(-c3ccc(OC)cc3)n3ccccc23)S1` was tested, and the growth was 61.9%. `O=c1cc(Cc2ccc([N+](=O)[O-])cc2)[nH]c(=O)[nH]1` showed a growth of 126%. In the case of `C=C1CC2(OC1=O)C(=O)N(CCCN1C(=O)C3(CC(=C)C(=O)O3)c3ccccc31)c1ccccc12` (stereo not given), the growth is reported as -13% (active). `O=C(Nc1cccc(-n2cc(-c3ccncc3)c(-c3ccc(Cl)c(O)c3)n2)c1)Nc1ccc(Cl)c(C(F)(F)F)c1` was tested, and the growth was -43% (active). `COc1ccc(N2CCN(Cc3cc(C(=O)/C=C/c4c[nH]c5ccccc45)ccc3O)CC2)cc1` gave a growth of 114%. `CCOC(=O)CC(=O)OC` gave a growth of 123%. For `COc1ccc(C(=O)N2NC(=O)/C(=C/c3ccc(Br)cc3)N=C2c2ccccc2)cc1`, the growth was 119%.
